Source: PubChem BioAssay AID588763 (NMMLSC, 2011)
Entries with a potency or affinity are not part of this list. The source made the active and inactive calls. No rule for the calls is given here.

These molecules were tested against Beta-2 adrenergic receptor (Homo sapiens) (UniProt P07550) (assay: ADRB2 activation measured by internalization – cell-based, FAP fluorogen, flow cytometry, cherry pick 1, dose response (AID 588763)). Conditions: AM2.2-beta2AR cells, 90 min; series mostly up to 33 µM.
Sequence of Beta-2 adrenergic receptor (Homo sapiens) (P07550 whole entry, looked up): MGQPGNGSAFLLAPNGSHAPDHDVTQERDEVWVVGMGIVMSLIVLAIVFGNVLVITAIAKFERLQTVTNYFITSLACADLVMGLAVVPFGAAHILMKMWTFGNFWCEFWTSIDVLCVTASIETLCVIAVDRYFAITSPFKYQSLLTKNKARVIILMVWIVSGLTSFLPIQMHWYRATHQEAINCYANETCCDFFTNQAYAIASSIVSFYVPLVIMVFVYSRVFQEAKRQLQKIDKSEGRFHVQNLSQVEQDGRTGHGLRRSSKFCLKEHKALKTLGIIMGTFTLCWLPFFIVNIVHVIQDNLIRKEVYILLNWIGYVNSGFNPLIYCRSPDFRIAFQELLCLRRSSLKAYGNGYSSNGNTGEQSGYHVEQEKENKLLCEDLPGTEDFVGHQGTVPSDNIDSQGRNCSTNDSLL

Row | Structure (SMILES) | outcome
1 | COc1ccc(C(O)CNC(C)C)c(F)c1OC (stereo not drawn) | inactive
2 | COc1cc(C(O)CNC(C)C)cc(F)c1OC (stereo not drawn) | inactive
3 | CC(CCc1ccccc1)NC(C)C(O)c1ccc(O)cc1 (stereo not drawn) | inactive
4 | CC(NCc1ccc(Cl)c(Cl)c1)C(O)c1ccccc1 (stereo not drawn) | inactive
5 | COc1ccc(OC)c2c1CCC1NCCOC21 (stereo not drawn) | inactive
6 | CCNCC(O)c1cccc(O)c1 (stereo not drawn) | inactive
7 | COc1ccc(OC)c([C@@H](O)[C@H](C)NC(C)(C)C)c1 | inactive
8 | COc1ccc(OC)c(C(O)C2CCCCN2)c1 (stereo not drawn) | inactive
